# Test results reported in PubChem BioAssay.
# Records with an inconclusive call do not appear. Calls of active or inactive are those of the source.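 How the source made its calls, unless noted: active means viability at or below 30% in both replicate assays; inconclusive means viability at or below 30% in just one of the two assays; inactive means the rest.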
# Columns and labels:
# [1] = reducers of endogenous Her2 protein level, primary screen, SKBR3 breast tumor cells, AlphaScreen, ATP viability (AID 461;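 active means Her2 level under about 52% in both replicate screens, with viability over 70% of control, limit read from the data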;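 on Her2 level: lower value means less Her2 protein in the cells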;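 on viability: percent of carrier control wells set as 100% viability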); settings: 18-24 h, measured here: SKBR3 viability, ATP luminescence, at 10 µM
# [2] = molecular target: Receptor tyrosine-protein kinase erbB-2 (Homo sapiens) (UniProt P04626); assay: as above; settings: 18-24 h, at 10 µM, stronger effect = lower value
# Chain of Receptor tyrosine-protein kinase erbB-2 (Homo sapiens) (P04626 whole entry, looked up): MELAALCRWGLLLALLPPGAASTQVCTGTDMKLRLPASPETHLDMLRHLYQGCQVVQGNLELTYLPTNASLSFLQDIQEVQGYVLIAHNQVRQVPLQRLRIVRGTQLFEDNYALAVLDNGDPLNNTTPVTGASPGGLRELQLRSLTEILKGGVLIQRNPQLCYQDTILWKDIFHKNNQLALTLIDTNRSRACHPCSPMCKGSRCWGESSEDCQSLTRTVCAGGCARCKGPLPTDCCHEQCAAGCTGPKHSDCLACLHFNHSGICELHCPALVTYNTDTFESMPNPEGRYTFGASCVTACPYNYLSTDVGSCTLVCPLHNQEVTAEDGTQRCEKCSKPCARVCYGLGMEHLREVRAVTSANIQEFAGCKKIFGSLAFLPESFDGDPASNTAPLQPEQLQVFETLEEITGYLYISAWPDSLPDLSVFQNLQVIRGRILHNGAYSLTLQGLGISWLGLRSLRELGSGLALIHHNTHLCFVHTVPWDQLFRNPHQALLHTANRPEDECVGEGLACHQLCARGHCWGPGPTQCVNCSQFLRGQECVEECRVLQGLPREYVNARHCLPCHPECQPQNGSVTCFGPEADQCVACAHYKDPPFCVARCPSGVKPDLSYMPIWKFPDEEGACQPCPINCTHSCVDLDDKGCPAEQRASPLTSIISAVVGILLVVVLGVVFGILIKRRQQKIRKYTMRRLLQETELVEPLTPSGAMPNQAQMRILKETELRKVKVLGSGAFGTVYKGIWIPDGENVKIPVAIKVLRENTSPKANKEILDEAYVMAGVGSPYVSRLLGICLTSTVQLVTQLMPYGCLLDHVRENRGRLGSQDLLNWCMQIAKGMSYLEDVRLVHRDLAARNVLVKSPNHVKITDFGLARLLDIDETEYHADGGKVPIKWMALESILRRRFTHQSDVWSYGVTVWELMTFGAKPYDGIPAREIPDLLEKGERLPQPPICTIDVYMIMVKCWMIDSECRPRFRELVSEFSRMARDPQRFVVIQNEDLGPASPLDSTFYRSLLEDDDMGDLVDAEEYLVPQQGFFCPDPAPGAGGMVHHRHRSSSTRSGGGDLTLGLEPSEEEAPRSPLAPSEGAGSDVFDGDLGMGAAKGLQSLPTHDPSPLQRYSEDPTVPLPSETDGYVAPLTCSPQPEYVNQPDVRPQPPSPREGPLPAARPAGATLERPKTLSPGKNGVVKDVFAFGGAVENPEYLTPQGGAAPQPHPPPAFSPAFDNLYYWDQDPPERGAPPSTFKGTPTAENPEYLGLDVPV
# [3] = SK-BR-3 cell growth inhibitors, pilot screen, 24 h, human (AID 572;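 active means viability at or below 10% of carrier control in both of two separate runs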;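 further: compound exposure lasted between 18 and 24 h rather than exactly 24 h; 100% = carrier-treated control wells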); settings: SK-BR-3 viability, CellTiter-Glo luminescence, at 10 µM, stronger effect = lower value
# [4] = HUVEC growth inhibition – cell-based, human, primary screen (AID 575); settings: HUVEC proliferation, CellTiter-Glo luminescence, 72 h; at 10 µM; stronger effect = lower value;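 further: 100% = median of untreated cell wells with 0.1% DMSO on each plate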
# [5] = growth inhibitors of H69AR lung tumor, primary screen, human, duplicate replicates (AID 580;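 active means viability at or under a set limit in both replicates, limit being median viability minus 3 SD, cut at about 48% in these data, passing the limit was not always enough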;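 further: 100% = mean luminescence of untreated wells and 0% = no signal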); settings: H69AR lung tumor cells viability, ATP luminescence, 72 h; at 10 µM; stronger effect = lower value
# [6] = reversal of MRP1-mediated doxorubicin resistance, pilot screen, H69AR cells, doxorubicin co-treatment (AID 601;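 active means viability loss from added drug above about 55%, and viability with drug at most 40%, in both replicates, limit read from the data, passing the limit was not always enough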); settings: CellTiter-Glo, 72 h, at 10 µM; for differential viability (reversal): stronger effect = higher value
# [7] = Restrictive medium S. cerevisiae growth inhibition, OD615, pilot screen of yeast lifespan reduction project, restrictive growth control (AID 706;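 active means growth inhibition above a set limit, 3 SD over mean compound inhibition, in both replicates, cut at about 43% in these data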;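 further: modified DeaD lifespan yeast strain shifted to restrictive glucose medium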); settings: OD615, 48 h, at 10 µM, stronger effect = higher value
# [8] = viability gain of MRP-1-high H69AR cells under doxorubicin, pilot screen, MRP-1 activator project, CellTiter-Glo, duplicate (AID 807;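 active means viability increase at or above a cutoff of the median across tested compounds plus 3 SD, cut at about 8.5% in these data, passing the limit was not always enough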;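 further: compound pretreatment 18-22 h then 72 h combined with doxorubicin; 0% = doxorubicin alone and 100% = vehicle without doxorubicin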); settings: H69AR viability with doxorubicin, CellTiter-Glo luminescence; at 10 µM; stronger effect = higher value
# [9] = growth suppression of PTEN-deleted HCT116, pilot screen, cell-based, HCT116 clonal line, CellTiter-Glo (AID 824;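 active means viability at or below 27.92% in each of two runs, the all-compound median minus 4 SD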;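 further: 0% = 20 µM Hyamine control and 100% = vehicle cell control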); settings: 60 h, at 10 µM, stronger effect = lower value
# [10] = inhibitors of the yeast RAM network, pilot screen, dse1pr::URA3 reporter, 5-FOA selection (AID 869;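 active means inhibition over a set limit, the all-compound mean plus 3 SD, in both replicate runs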;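 further: 0% = DMSO wells with no growth and 100% = 10 µM 1-NA-PP1 with full growth; RAM network block rescues cells from 5-FOA so hits raise OD615 growth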); settings: S. cerevisiae dse1pr::URA3 5-FOA growth, OD615, 2 d; at 10 µM; stronger effect = higher value; strain carries analog-sensitive mutant Cbk1 kinase
# [11] = RAM signaling pathway blockade in yeast – S. cerevisiae, Pdr1DBD-CYC8 efflux-inhibited sensitized strain, primary screen (AID 1298;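 active means RAM network inhibition above 8.4% in each of two replicates, 3 SD over the compound average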;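 further: 0% = DMSO untreated cells without growth and 100% = 10 µM 1-NA-PP1 full growth; higher means more yeast growth rescued from 5-FOA killing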); settings: S. cerevisiae cbk1-as DSE1-URA3 strain, 5-FOA growth OD615, 2 d; at 50 µM; stronger effect = higher value
# [12] = growth suppression of beta-catenin knockout HCT116, pilot screen, human colon tumor cells (AID 823;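 active means cell viability at or below a set limit in both duplicate runs, the limit being the all-compound median minus 4 SD, cut at about 23% in these data, passing the limit was not always enough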;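 further: 0% = wells killed by 20 µM Hyamine and 100% = untreated DMSO cell wells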); settings: CellTiter-Glo, 60 h, at 10 µM, stronger effect = lower value
# [13] = H69AR cells + 2 uM doxorubicin, measured here: viability with 2 uM doxorubicin, stronger effect = lower value
# [14] = H69AR cells, compound alone cytotoxicity
structure (smiles),measurement,setting,value
Nc1ccc(S(=O)(=O)NC(=O)c2ccccc2)cc1,viability,[1],104%
same,Her2 level,[2],100% (inactive)
same,viability,[3],104% (inactive)
same,viability,[4],90% (inactive)
same,viability,[5],98.5% (inactive)
same,differential viability (reversal),[6]; H69AR cells + 2 uM doxorubicin,6.16% (inactive)
same,viability,[6]; [13],92.4%
same,viability,[6]; [14],98.5%
CCC(=O)O[C@]1(C(=O)CCl)[C@@H](C)C[C@H]2[C@@H]3CCC4=CC(=O)C=C[C@]4(C)[C@@]3(F)[C@@H](O)C[C@@]21C,viability,[1],122%
same,Her2 level,[2],86.5% (inactive)
same,viability,[3],122% (inactive)
same,viability,[4],84.9% (inactive)
same,viability,[5],87.3% (inactive)
same,differential viability (reversal),[6]; H69AR cells + 2 uM doxorubicin,-13.3% (inactive)
same,viability,[6]; [13],101%
same,viability,[6]; [14],87.3%
Cc1nc2ccccc2c2nc3ccccc3n12,growth inhibition,[7],43.3% (active)
same,viability increase,[8],-0.65% (inactive)
same,viability,[9],62.4% (inactive)
same,inhibition,[10],3.25% (inactive)
same,RAM network inhibition,[11],0.87% (inactive)
CC(C)Sc1nc(O)c(Cc2ccccc2)c(=O)[nH]1,growth inhibition,[7],-0.8% (inactive)
same,viability increase,[8],-0.54% (inactive)
same,viability,[12],104% (inactive)
same,inhibition,[10],2.81% (inactive)
same,RAM network inhibition,[11],6.91% (inactive)
CCCOc1ccc(C(=O)Nc2cc(-c3nn4c(C)nnc4s3)ccc2C)cc1,viability increase,[8],-3.69% (inactive)
same,viability,[12],101% (inactive)
same,viability,[9],92.9% (inactive)
same,inhibition,[10],1.7% (inactive)
same,RAM network inhibition,[11],3.75% (inactive)
Nc1ccc(S(=O)(=O)Nc2ncccn2)cc1,viability,[1],96.5%
same,Her2 level,[2],100% (inactive)
same,viability,[3],96.5% (inactive)
same,viability,[4],91.4% (inactive)
same,viability,[5],104% (inactive)
same,differential viability (reversal),[6]; H69AR cells + 2 uM doxorubicin,5.02% (inactive)
same,viability,[6]; [13],98.7%
same,viability,[6]; [14],104%
Cn1cc(NC(=O)c2cc(NC(=O)c3cc(NC=O)cn3C)cn2C)cc1C(=O)NCCC(=N)N,viability,[1],96%
same,Her2 level,[2],87.5% (inactive)
same,viability,[3],96% (inactive)
same,viability,[4],90.6% (inactive)
same,viability,[5],83.1% (inactive)
same,differential viability (reversal),[6]; H69AR cells + 2 uM doxorubicin,-13.2% (inactive)
same,viability,[6]; [13],96.3%
same,viability,[6]; [14],83.1%
COC(=O)CSCc1nc2ccccc2[nH]c1=O,viability increase,[8],-2.15% (inactive)
same,viability,[12],101% (inactive)
same,viability,[9],94.8% (inactive)
same,inhibition,[10],0.08% (inactive)
same,RAM network inhibition,[11],1.09% (inactive)
CC(=O)O[C@]1(C(C)=O)CC[C@H]2[C@@H]3C=C(C)C4=CC(=O)CC[C@]4(C)[C@H]3CC[C@@]21C,viability,[1],97%
same,Her2 level,[2],88% (inactive)
same,viability,[3],97% (inactive)
same,viability,[4],113% (inactive)
same,viability,[5],87.6% (inactive)
same,differential viability (reversal),[6]; H69AR cells + 2 uM doxorubicin,23.2% (inactive)
same,viability,[6]; [13],64.3%
same,viability,[6]; [14],87.6%
CC1Cc2ccccc2N1NC(=O)c1ccc(Cl)c(S(N)(=O)=O)c1 (stereo not drawn),viability,[1],93.5%
same,Her2 level,[2],105% (inactive)
same,viability,[3],93.5% (inactive)
same,viability,[4],102% (inactive)
same,viability,[5],91.4% (inactive)
same,differential viability (reversal),[6]; H69AR cells + 2 uM doxorubicin,1.41% (inactive)
same,viability,[6]; [13],90%
same,viability,[6]; [14],91.4%
CCCNCC(O)COc1ccccc1C(=O)CCc1ccccc1 (stereo not drawn),viability,[1],97%
same,Her2 level,[2],100% (inactive)
same,viability,[3],97% (inactive)
same,viability,[4],97.2% (inactive)
same,viability,[5],87.1% (inactive)
same,differential viability (reversal),[6]; H69AR cells + 2 uM doxorubicin,2.24% (inactive)
same,viability,[6]; [13],84.8%
same,viability,[6]; [14],87.1%
COc1ccc(/C=C(/C#N)c2cccnc2)cc1OC,viability,[1],92%
same,Her2 level,[2],97.5% (inactive)
same,viability,[3],92% (inactive)
same,viability,[4],96.9% (inactive)
same,viability,[5],103% (inactive)
same,differential viability (reversal),[6]; H69AR cells + 2 uM doxorubicin,6.09% (inactive)
same,viability,[6]; [13],96.7%
same,viability,[6]; [14],103%
O=C(c1cc(-c2ccccc2O)on1)N1CCc2ccccc2C1,viability increase,[8],-0.83% (inactive)
same,viability,[12],97.9% (inactive)
same,viability,[9],90.5% (inactive)
same,inhibition,[10],0.485% (inactive)
same,RAM network inhibition,[11],7.78% (inactive)
COc1ccc(-c2n[nH]c(C(F)(F)F)c2-c2cc3ccccc3o2)c(O)c1,viability increase,[8],-7.49% (inactive)
same,viability,[12],59.5% (inactive)
same,viability,[9],55% (inactive)
same,inhibition,[10],-1.46% (inactive)
same,RAM network inhibition,[11],-1.35% (inactive)
Cc1cccc(Nc2ccccc2C(=O)O)c1C,viability,[1],85%
same,Her2 level,[2],105% (inactive)
same,viability,[3],85% (inactive)
same,viability,[4],65.7% (inactive)
same,viability,[5],99.4% (inactive)
same,differential viability (reversal),[6]; H69AR cells + 2 uM doxorubicin,-3.9% (inactive)
same,viability,[6]; [13],103%
same,viability,[6]; [14],99.4%
O=C(CSCc1ccco1)Nc1cc(C(F)(F)F)ccc1N1CCOCC1,viability increase,[8],-5.7% (inactive)
same,viability,[12],63.4% (inactive)
same,viability,[9],79.1% (inactive)
same,inhibition,[10],1.91% (inactive)
same,RAM network inhibition,[11],4.46% (inactive)
O=C1C(=C2CCCCC2)SC(=S)N1Cc1ccco1,viability increase,[8],-4.02% (inactive)
same,viability,[12],80.2% (inactive)
same,viability,[9],84.4% (inactive)
same,inhibition,[10],0.825% (inactive)
same,RAM network inhibition,[11],2.66% (inactive)
Cc1ccc(C)c(OCCCC(C)(C)C(=O)O)c1,viability,[1],130%
same,Her2 level,[2],104% (inactive)
same,viability,[3],130% (inactive)
same,viability,[4],100% (inactive)
same,viability,[5],109% (inactive)
same,differential viability (reversal),[6]; H69AR cells + 2 uM doxorubicin,17.2% (inactive)
same,viability,[6]; [13],91.5%
same,viability,[6]; [14],109%
NC(Cc1ccc(Oc2ccc(O)cc2)cc1)C(=O)O (stereo not drawn),viability,[1],92.5%
same,Her2 level,[2],97% (inactive)
same,viability,[3],92.5% (inactive)
same,viability,[4],107% (inactive)
same,viability,[5],80.8% (inactive)
same,differential viability (reversal),[6]; H69AR cells + 2 uM doxorubicin,7.61% (inactive)
same,viability,[6]; [13],73.1%
same,viability,[6]; [14],80.8%
